The test can be described thus: growth inhibition of WT strain, primary screen, mitochondrial fusion inhibitor project, WT and mutant strains, chemical genetic (AID 1362). To be noted: mitochondrial fusion phenotypic screen, at 10 µM.
[1] abbreviates: WT strain, growth inhibition, stronger effect = higher value.

The structures appear in SMILES notation. The whole screen tested about 190,000 compounds, of which about 4,000 (2.1%) were called active. Rule as the data show it: active = inhibition above about 58%; inactive = the rest, inconclusive results apart; tested in S. cerevisiae. Shown is part of a subset that was picked to be rich in actives.

As usually defined, the inhibition is the drop in the measured response relative to a control, in per cent. As to `CC1(C)CC(=O)c2cnc3nc4ccccc4n3c2C1`, the inhibition under setting [1] is 16.6% (inactive) and the inhibition (mutant strain inhibition) was -7.45%.
With `COc1ccc(CCc2nnc(CCC(=O)NCc3cnn(-c4ccccc4C)c3)o2)cc1`, the inhibition by setting is: under setting [1], 12.2% (inactive); (mutant strain inhibition) 7.75%.
Take `COc1cccc(CC2(CO)CCCN(Cc3nc(-c4cccs4)oc3C)C2)c1` (centres undefined): the inhibition reads like this: under setting [1], 19.9% (inactive); (mutant strain inhibition) 6.17%.
As for `Cc1c(Cl)cccc1NC(=S)N(Cc1ccccc1)Cc1cccnc1`, the inhibition was 32.8% (inactive) under setting [1] and 35.6% (mutant strain inhibition).
With `Cc1ccccc1NCC(=O)N/N=C\c1ccc([N+](=O)[O-])s1`, the inhibition is, setting by setting: under setting [1], 66.5% (active); (mutant strain inhibition) 43.8%.
Consider `CC1(C)CCCC2=C1CC1C(=O)N(c3ccccc3)C(=O)C1C2` (centres undefined), for which the inhibition runs as follows: under setting [1], 6.4% (inactive); (mutant strain inhibition) -1.63%.
`COc1cc(C)c(Cl)cc1S(=O)(=O)n1ccnc1`: the inhibition is, setting by setting: under setting [1], 3.86% (inactive); (mutant strain inhibition) -5.05%.
In the case of `CCC(C(=O)OCC(=O)Nc1ccccc1-c1ccccc1)c1ccccc1` (centres undefined), the inhibition is 70.9% (active) under setting [1] and -2.32% (mutant strain inhibition).
Consider `COc1ccc(-c2nn(-c3ccccc3)cc2C(=O)Nc2nccs2)cc1OC`, for which the inhibition was 26.6% (inactive) under setting [1] and -2.08% (mutant strain inhibition).
In the same order, the values of `CCCOc1ccc(N/C=C/C(=O)C(C)(C)C)cc1` are -11.3% (inactive) and -8.28%.
On to `O=C(O)C1CC=CCC1C(=O)Nc1ccccc1C(=O)N1CCN(c2ccccc2)CC1` (centres undefined), for which the inhibition reads like this: under setting [1], -12.3% (inactive); (mutant strain inhibition) -3.47%.
Take `COc1ccccc1NC(=S)N1CCC(NC(=O)C23CC4CC(CC(C4)C2)C3)CC1`: the inhibition under setting [1] was -5.17% (inactive) and the inhibition (mutant strain inhibition) was 19%.
As for `C=CCNc1ncnc2ccc(Br)cc12`, the inhibition reads like this: under setting [1], 6.92% (inactive); (mutant strain inhibition) 5.26%.
For `CN(C)S(=O)(=O)c1cccc(C(=O)Nc2cccnc2)c1`, the inhibition by setting is: under setting [1], -9.84% (inactive); (mutant strain inhibition) 2.94%.
The matching figures for `Cc1ccc(C(=O)O)cc1N1C(=O)CCCC1=O`: -14.9% (inactive) and -14.6%.
For `Cc1cnc(C(=O)OCC(=O)NCCCc2ccccc2)cn1`, the inhibition runs as follows: under setting [1], 14.9% (inactive); (mutant strain inhibition) 3.19%.
In the case of `CC(C(=O)N=Nc1c(O)n(C)c2ccc(Br)cc12)n1cnc2ccccc2c1=O` (centres undefined), the inhibition was 17.8% (inactive) under setting [1] and 30.6% (mutant strain inhibition).
In the case of `CC1(C)C=C2[C@H]3CC[C@@H]4[C@@]5(C)CCC(=O)C(C)(C)[C@@H]5CC[C@@]4(C)[C@]3(C)CC[C@@]2(C(=O)O)CC1`, the inhibition is 59.1% (active) under setting [1] and -18.6% (mutant strain inhibition).
In the same order, the values of `COc1ccc(Br)cc1CN(C)CC(=O)Nc1cc([N+](=O)[O-])ccc1OC` are -3.27% (inactive) and 14%.
As to `COc1ccc(CN2CCNC(=O)C2CC(=O)N(C)Cc2ccccn2)cc1OC` (centres undefined), the inhibition is -6.3% (inactive) under setting [1] and -4.12% (mutant strain inhibition).
Turning to `CCC(=O)Nc1cc(C(F)(F)F)ccc1N1CCCC1`, the inhibition by setting is: under setting [1], -15.6% (inactive); (mutant strain inhibition) 12.5%.
As for `Cc1ccc(NC(=O)C(=O)NCC2CCN(C(=O)c3cccc([N+](=O)[O-])c3)CC2)cc1`, the inhibition reads like this: under setting [1], 2.01% (inactive); (mutant strain inhibition) -12.9%.
`CC(Oc1ccc2ccccc2c1)C(=O)NNC(=S)NC(=O)c1ccco1` (centres undefined): the inhibition under setting [1] is 86.5% (active) and the inhibition (mutant strain inhibition) was found to be 80.5%.
As for `Cc1ccc(-n2c(SCC(=O)Nc3ncc(Cl)cc3Cl)nc3ccccc32)cc1`, the inhibition runs as follows: under setting [1], 74.2% (active); (mutant strain inhibition) 43.6%.
With `CCOc1cc(/C=N/O)cc(Br)c1OC`, the inhibition is, setting by setting: under setting [1], -2.36% (inactive); (mutant strain inhibition) -20.3%.
With `CC(=O)Nc1nc2ccccc2n1Cc1ccc(C)cc1`, the inhibition by setting is: under setting [1], 15.3% (inactive); (mutant strain inhibition) 15.5%.
For the molecule `COc1ccc(-c2cc(-c3ccc(N)cc3)nc(N)c2C#N)cc1OC`, the inhibition was 42.1% (inactive) under setting [1] and -0.07% (mutant strain inhibition).
Regarding `S=C(c1ccc(-c2ccccc2)o1)N1CCCCC1`, the inhibition is 43.1% (inactive) under setting [1] and 35.3% (mutant strain inhibition).
For the molecule `c1ccc2sc(NN=C3CCCC3)nc2c1`, the inhibition under setting [1] is 1.96% (inactive) and the inhibition (mutant strain inhibition) was -13.6%.
For the molecule `CC1=CC=CC2=N/C(=N\S(=O)(=O)c3ccc(F)cc3F)c3ccccc3CN12`, the inhibition was 7.93% (inactive) under setting [1] and -4.27% (mutant strain inhibition).
The matching figures for `Clc1ccccc1SCc1nc2ccccc2[nH]1`: 39.4% (inactive) and 35.4%.
The matching figures for `Cc1cccc(NC(=S)NCCc2ccc(F)cc2)c1C`: 74.7% (active) and 64.6%.
Take `CCOC(=O)Cc1csc(SCC(=O)NC(C)C23CC4CC(CC(C4)C2)C3)n1` (centres undefined): the inhibition is, setting by setting: under setting [1], 59.2% (active); (mutant strain inhibition) 26.1%.
Consider `CN1C(=O)C(CC(=O)Nc2ccccc2)S/C1=N/c1nccs1` (centres undefined), for which the inhibition was -7.94% (inactive) under setting [1] and 3.24% (mutant strain inhibition).
Turning to `O=C(/C=C/c1ccccc1)N/C(=C/c1ccccc1)C(=O)Nc1ccccc1O`, the inhibition was -8.09% (inactive) under setting [1] and -0.03% (mutant strain inhibition).
For `NC(=O)COC(=O)c1cc(S(=O)(=O)N2CCN(c3ccccc3)CC2)ccc1Cl`, the inhibition was -11% (inactive) under setting [1] and 6.11% (mutant strain inhibition).
The matching figures for `O=C(COC(=O)Cc1ccc(Br)cc1)Nc1c(F)c(F)c(F)c(F)c1F`: 19.9% (inactive) and 7.41%.
Regarding `CCCc1cc(-c2nc(-c3ccc(C)cc3)cs2)ccn1`, the inhibition runs as follows: under setting [1], 77.9% (active); (mutant strain inhibition) 50.8%.
For `O=C(c1cc(Cl)cc(Cl)c1)N1CCC(=O)N(C(COCc2ccccc2)Cc2ccccc2)CC1` (centres undefined), the inhibition was 71.4% (active) under setting [1] and 11.6% (mutant strain inhibition).
With `C=CCNC(=O)COC(=O)CNC(=O)c1cc(Cl)cc([N+](=O)[O-])c1`, the inhibition is -6.93% (inactive) under setting [1] and 10.8% (mutant strain inhibition).
Turning to `Cc1nn(-c2ccc([N+](=O)[O-])cc2)c(N)c1-c1ccccc1`, the inhibition reads like this: under setting [1], 6.29% (inactive); (mutant strain inhibition) -26%.
With `Cc1ccc(C)c(NC(=S)NNC(=O)c2csc(C)c2)c1`, the inhibition reads like this: under setting [1], -2.09% (inactive); (mutant strain inhibition) -14.4%.

The record behind these values is PubChem BioAssay AID1362 (SRMLSC, 2008).
